# Measurements: PubChem BioAssay (EPA / NIEHS)
# Activity calls are given as the source filed them. The calls were made as follows, unless noted: active = hit-call score of the fitted dose curve at least 0.9, where 1 is the maximum; inactive = score below 0.9.
# Tested on: SERPINA7 (gene 6906)
# Assay: CCTE_GLTED_hTBG: CCTE's human Thyroxine-binding Globulin (TBG) Inhibition Assay, Great Lakes Toxicology and Ecology Division (GLTED) Lab (AID 2284343; active = hit-call score of the fitted dose curve at least 0.9, where 1 is the maximum;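 also: active chemicals lower fluorescence versus DMSO baseline by displacing probe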)
# Summary of the method: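 Steps: combine TBG with chemical; incubate 2 hours so that disruptors release ANSA; record fluorescence (380 ex, 475 em). Loss of signal was fitted against DMSO controls.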
row,SMILES,AC50
1,CCCCCCCCCCCCc1cccc(S(=O)(=O)O)c1,22.2 µM (active)
2,CCCSP(=S)(OCC)Oc1ccc(SC)cc1 (configuration not stated),1.52 µM (active)
3,Nc1ccc(N)cc1,20.3 µM (active)
4,O=C(NC(=O)c1c(F)cccc1F)Nc1cc(Cl)c(OC(F)(F)C(F)C(F)(F)F)cc1Cl (configuration not stated),19.5 µM (active)
5,Oc1c(Br)cc(Br)cc1Br,10.3 µM (active)

# Tested on: not listed separately
# Assay: CCTE_Padilla_ZF_Score.Craniofacial: CCTE's 144 Hour Post-fertilization zebrafish Assay Score for Craniofacial Malformation, Padilla Lab (AID 2284405)
# Summary of the method: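 Craniofacial defects were scored at 6 dpf by two blinded observers using stereomicroscopy. Exposure of wild-type embryos began at 6–8 hpf in sealed wells of 10% Hanks' solution at 26C, with chemical removed by rinsing at 5 dpf.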
row,SMILES,outcome
1,CC(F)(F)CC(F)(F)F,inactive
2,C=CCOC(F)(C(F)(F)F)C(F)(F)F,inactive
3,COC(F)(C(F)(F)C(F)(F)F)C(F)(C(F)(F)F)C(F)(F)F (configuration not stated),inactive
4,O=S(=O)(F)C(F)(F)C(F)(F)C(F)(F)C(F)(F)F,inactive

# Tested on: not listed separately
# Assay: CCTE_Padilla_ZF_Score.Edema: CCTE's 144 Hour Post-fertilization zebrafish Assay Score for Edema Malformation, Padilla Lab (AID 2284406)
# Summary of the method: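 Edema scored at 6 dpf by two blinded observers under a stereo microscope, in single outbred wild-type larvae exposed from 6-8 hpf in sealed wells (Hanks', 26C, 14:10 h light) and chemical-free after a 5 dpf rinse.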
row,SMILES,outcome
1,CC(F)(F)CC(F)(F)F,inactive
2,C=CCOC(F)(C(F)(F)F)C(F)(F)F,inactive
3,COC(F)(C(F)(F)C(F)(F)F)C(F)(C(F)(F)F)C(F)(F)F (configuration not stated),inactive
4,O=S(=O)(F)C(F)(F)C(F)(F)C(F)(F)C(F)(F)F,inactive

# Tested on: not listed separately
# Assay: CCTE_Padilla_ZF_Score.Spine: CCTE's 144 Hour Post-fertilization zebrafish Assay Score for Spine Malformation, Padilla Lab (AID 2284407)
# Method: (§1) CCTE_Padilla_ZF_Phenotype_Score is a whole embryo, multiplexed assay using zebrafish ova exposed for 144 hours post fertilization on a 96-well plate.CCTE_Padilla_ZF_Score.Spine is one of one assay component(s) measured or calculated from the CCTE_Padilla_ZF_Phenotype_Score assay. It is designed to make measurements of zebrafish development as detected with brightfield microscopy of developing zebrafish embryos.Data from the assay component CCTE_Padilla_ZF_Score.Spine was analyzed into 1 assay endpoints. This assay endpoint, CCTE_Padilla_ZF_Score.Spine, was analyzed in the positive analysis fitting direction relative to DMSO as the negative control and baseline of activity. Using a type of viability reporter, gain-of-signal activity can be used to understand changes in developmentals as they relate to the whole embryo. To generalize the intended target to other relatable targets, this assay endpoint is annotated to the zebrafish development intended target family, where the subfamily is body axis morphogenesis.
# (§2) Zebrafish husbandry: Wild type adult zebrafish (Danio rerio; undefined outbred stock obtained from Aquatic Research Organisms, Hampton, NH, 03842) were housed in an AAALAC-approved animal facility at 28C with a 14:10 h light: dark cycle (lights on at 08:30 h). Adult fish (2-3 females per male; density = 15-20 adults per tank) were kept in one of several 9-liter (L) flow-through colony tanks (Aquaneering Inc., San Diego, CA). All adults in a colony tank were placed in a 2 L (static) breeding tank (Aquatic Habitats, Apopka, FL) one hour prior to light onset. Typically, adults from two to three colony tanks were mated on the same day. Two hours after light onset the adults were returned to the colony tank. All embryos were gathered from each breeder tank, pooled, and placed in a 28C water bath for 2 h, followed by two washes with 0.06% bleach (v/v) in 10% Hanks' Balanced Salt Solution (13.7 mM NaCl 0.54 mM KCl, 25 uM Na2HPO4, 130 uM CaCl2 100 um MgSO4 and 420 um NaHCO3,), hereafter referred to as Hanks' solution, for 5 min in order to remove any residual bacteria or fungi. Immediately following washing, the embryos were examined, and healthy embryos were separated from dead or unfertilized eggs and moved into fresh Hanks'. Chemical exposures: Zebrafish embryos were exposed in 96-well plates. Between 6- and 8-hours post fertilization (hpf), healthy embryos (with chorions) were transferred, one embryo per well, into 96 well (0.5 mL) microtiter plates (Cell Culture-Treated, Flat-Bottom Microplate 96 well [Corning Costar, Kennebunk, ME; Cat 09-761-145]) filled with 200 uL of Hanks' solution. A random number generator was used to assign the order in which the rows of embryos were plated in 96 well plates each week. […]
row,SMILES,outcome
1,CC(F)(F)CC(F)(F)F,inactive
2,C=CCOC(F)(C(F)(F)F)C(F)(F)F,inactive
3,COC(F)(C(F)(F)C(F)(F)F)C(F)(C(F)(F)F)C(F)(F)F (configuration not stated),inactive
4,O=S(=O)(F)C(F)(F)C(F)(F)C(F)(F)C(F)(F)F,inactive

# Tested on: not listed separately
# Assay: CCTE_Padilla_ZF_Score.Swim_bladder: CCTE's 144 Hour Post-fertilization zebrafish Assay Score for Swim Bladder Malformation, Padilla Lab (AID 2284408)
# Method: as §1, with “plate.CCTE_Padilla_ZF_Score.Swim_bladder” for “plate.CCTE_Padilla_ZF_Score.Spine”, “CCTE_Padilla_ZF_Score.Swim_bladder” for “CCTE_Padilla_ZF_Score.Spine”, “CCTE_Padilla_ZF_Score.Swim_bladder,” for “CCTE_Padilla_ZF_Score.Spine,”, “swim bladder” for “body axis”
# as §2
row,SMILES,outcome
1,CC(F)(F)CC(F)(F)F,inactive
2,C=CCOC(F)(C(F)(F)F)C(F)(F)F,inactive
3,COC(F)(C(F)(F)C(F)(F)F)C(F)(C(F)(F)F)C(F)(F)F (configuration not stated),inactive
4,O=S(=O)(F)C(F)(F)C(F)(F)C(F)(F)C(F)(F)F,inactive

# Tested on: not listed separately
# Assay: CCTE_Padilla_ZF_Score.Position: CCTE's 144 Hour Post-fertilization zebrafish Assay Score for Position, Padilla Lab (AID 2284409)
# Summary of the method: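 Wild-type zebrafish embryos (with chorions) exposed singly from 6–8 hpf in sealed wells of Hanks' solution at 26C, rinsed at 5 dpf. At 6 dpf, blinded assessors scored abnormal water-column position by brightfield stereomicroscopy, relative to DMSO.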
row,SMILES,outcome
1,CC(F)(F)CC(F)(F)F,inactive
2,C=CCOC(F)(C(F)(F)F)C(F)(F)F,inactive
3,COC(F)(C(F)(F)C(F)(F)F)C(F)(C(F)(F)F)C(F)(F)F (configuration not stated),inactive
4,O=S(=O)(F)C(F)(F)C(F)(F)C(F)(F)C(F)(F)F,inactive

# Tested on: not listed separately
# Assay: CCTE_Padilla_ZF_Score.Living: CCTE's 144 Hour Post-fertilization zebrafish Assay Score for Viability, Padilla Lab (AID 2284410);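 also: larval death at 6 dpf judged by absent heartbeat or coagulation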
# Summary of the method: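 Mortality at 6 dpf, judged as absent heartbeat or coagulation by two blinded observers, after sealed static exposure beginning at 6–8 hpf at 26C. Larvae were rinsed free of chemical at 5 dpf, and activity was fitted relative to DMSO.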
row,SMILES,outcome
1,CC(F)(F)CC(F)(F)F,inactive
2,C=CCOC(F)(C(F)(F)F)C(F)(F)F,inactive
3,COC(F)(C(F)(F)C(F)(F)F)C(F)(C(F)(F)F)C(F)(F)F (configuration not stated),inactive
4,O=S(=O)(F)C(F)(F)C(F)(F)C(F)(F)C(F)(F)F,inactive

# Tested on: not listed separately
# Assay: CCTE_Padilla_ZF_Score.General: CCTE's 144 Hour Post-fertilization zebrafish Assay Score for General Malformation, Padilla Lab (AID 2284411)
# Summary of the method: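 Malformation, death and hatching were scored at 6 dpf by two blinded observers under a stereo microscope. Embryos were dosed singly from 6-8 hpf in sealed plates of 10% Hanks' at 26C and rinsed on 5 dpf; DMSO baseline.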
SMILES,outcome,AC50
CCOP(=O)(OCC)SCCSCC,inactive,
Nc1c(Oc2ccccc2)cc(O)c2c1C(=O)c1ccccc1C2=O,,14 µM (active)
CC(C=O)Cc1ccc2c(c1)OCO2 (configuration not stated),inactive,
CCOC(=O)C(SP(=S)(OC)OC)c1ccccc1 (configuration not stated),,8.89 µM (active)
Cc1ccc2nc3sc(=O)sc3nc2c1,,0.563 µM (active)
O=C1C=CC(=O)c2ccccc21,inactive,
CC(F)(F)CC(F)(F)F,inactive,
CCCCCCCCCCBr,inactive,
C=CCOC(F)(C(F)(F)F)C(F)(F)F,inactive,
OC(Cc1ccccc1Cl)(Cn1cncn1)C1(Cl)CC1 (configuration not stated),inactive,
Cc1cccc(OP(=O)(Oc2cccc(C)c2)Oc2cccc(C)c2)c1,inactive,
COC(F)(C(F)(F)C(F)(F)F)C(F)(C(F)(F)F)C(F)(F)F (configuration not stated),inactive,
Cc1ccccc1OP(=O)(Oc1ccccc1)Oc1ccccc1,,2.78 µM (active)
Oc1c(Br)cc(Br)cc1Br,,2.31 µM (active)
O=S(=O)(F)C(F)(F)C(F)(F)C(F)(F)C(F)(F)F,inactive,
O=S(=O)(c1ccc(Cl)cc1)c1cc(Cl)c(Cl)cc1Cl,,27.5 µM (active)
CCCCCCCCCCCCN(C)C,inactive,
CCN(CC)C(=O)C(Cl)=C(C)OP(=O)(OC)OC,inactive,
